Assay results: PubChem BioAssay
Calls of active or inactive are those of the source. Unless noted, no rule for the calls is given here.

Columns and labels:
[1] = resazurin metabolic signal in HepG2 cells – cell-based, resazurin fluorescence, 24 h, PK04 Diversity Set, profiling panel (AID 1172); conditions: HepG2 viability, higher = more signal
[2] = budding yeast growth changes without added modifier – OD600, strain BY4716, 24 h, basal condition, primary screen (AID 1173); conditions: S. cerevisiae BY4716 growth, OD600, 24 h; higher = more signal, called active from +8 up or from −8 down
[3] = viability profiling in MM1S myeloma cells – cell-based, resazurin fluorescence, basal, 24 h, PK04 Diversity Set, profiling panel (AID 1174); conditions: higher = more signal, called active from +8 up or from −8 down;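 also: MM1S multiple myeloma cell line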
[4] = biological target: Dihydroorotate dehydrogenase (quinone), mitochondrial (Plasmodium falciparum (isolate 3D7)) (UniProt Q08210); assay: inhibition of P. falciparum DHODH – biochemical, C-terminal His tag, absorbance 600 nm, primary screen (AID 1175); conditions: PfDHODH enzyme, DCIP absorbance 600 nm; higher = more signal, called active from +8 up or from −8 down;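 also: recombinant parasite enzyme with a five histidine tag at its C terminus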
Dihydroorotate dehydrogenase (quinone), mitochondrial (Plasmodium falciparum (isolate 3D7)), sequence (Q08210 whole entry, looked up): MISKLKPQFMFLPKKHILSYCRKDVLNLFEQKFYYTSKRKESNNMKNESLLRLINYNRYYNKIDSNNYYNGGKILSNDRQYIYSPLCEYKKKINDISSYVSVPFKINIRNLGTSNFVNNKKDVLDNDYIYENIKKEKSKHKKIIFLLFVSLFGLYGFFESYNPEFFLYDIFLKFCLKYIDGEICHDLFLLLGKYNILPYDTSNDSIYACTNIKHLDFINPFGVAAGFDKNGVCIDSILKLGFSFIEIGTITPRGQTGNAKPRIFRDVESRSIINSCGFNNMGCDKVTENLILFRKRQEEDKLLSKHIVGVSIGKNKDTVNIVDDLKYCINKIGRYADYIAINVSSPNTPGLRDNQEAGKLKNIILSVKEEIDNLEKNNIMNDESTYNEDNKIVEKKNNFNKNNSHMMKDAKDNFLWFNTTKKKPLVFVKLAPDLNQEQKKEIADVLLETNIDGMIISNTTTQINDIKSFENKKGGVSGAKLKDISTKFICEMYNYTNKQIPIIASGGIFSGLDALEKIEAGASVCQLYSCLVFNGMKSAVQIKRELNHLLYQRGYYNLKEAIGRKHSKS

[5] = inhibition of PAO1 biofilm formation – strain PAO1, LB-PBS medium, absorbance 600 nm, primary screen (AID 1176); conditions: P. aeruginosa PAO1 growth/biofilm, A600, 12 h; higher = more signal
[6] = growth modulation of vineyard yeast isolate – strain RM11-1a, OD600, basal, 24 h, primary screen (AID 1177);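 also: cultures grown under basal conditions with no added stressor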; conditions: S. cerevisiae RM11-1a growth, OD600, 24 h; higher = more signal, called active from +8 up or from −8 down
[7] = growth of efflux-deficient E. coli DRC39 – strain DRC39, OD650, 24 h, E. coli filamentation inducers, primary screen (AID 1178);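 also: growth measured as culture turbidity by optical density at 650 nm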; conditions: E. coli DRC39 acrAB, higher = more signal, called active from +8 up or from −8 down
[8] = growth of efflux-deficient E. coli DRC39 – strain DRC39, OD650, 48 h, E. coli filamentation inducers, primary screen (AID 1179);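 also: screen aims at cell division blockers that make cells filament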; conditions: E. coli DRC39 delta-acrAB growth, higher = more signal, called active from +8 up or from −8 down
[9] = viability profiling in RPMI8226 myeloma cells – cell-based, resazurin fluorescence, basal, 24 h, PK04 Diversity Set, profiling panel (AID 1180); conditions: higher = more signal;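 also: RPMI8826 multiple myeloma cell line at 5000 cells per well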
[10] = biological target: E3 ubiquitin-protein ligase XIAP (Homo sapiens) (UniProt P98170); assay: small molecules binding XIAP protein – biophysical, small-molecule microarray, fluorescence 635 nm, primary screen (AID 1181); conditions: higher = more signal;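 also: score merges 667 nm emission and signal to noise over triplicate slides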
E3 ubiquitin-protein ligase XIAP (Homo sapiens), sequence (P98170 whole entry, looked up, the tested form may be a part): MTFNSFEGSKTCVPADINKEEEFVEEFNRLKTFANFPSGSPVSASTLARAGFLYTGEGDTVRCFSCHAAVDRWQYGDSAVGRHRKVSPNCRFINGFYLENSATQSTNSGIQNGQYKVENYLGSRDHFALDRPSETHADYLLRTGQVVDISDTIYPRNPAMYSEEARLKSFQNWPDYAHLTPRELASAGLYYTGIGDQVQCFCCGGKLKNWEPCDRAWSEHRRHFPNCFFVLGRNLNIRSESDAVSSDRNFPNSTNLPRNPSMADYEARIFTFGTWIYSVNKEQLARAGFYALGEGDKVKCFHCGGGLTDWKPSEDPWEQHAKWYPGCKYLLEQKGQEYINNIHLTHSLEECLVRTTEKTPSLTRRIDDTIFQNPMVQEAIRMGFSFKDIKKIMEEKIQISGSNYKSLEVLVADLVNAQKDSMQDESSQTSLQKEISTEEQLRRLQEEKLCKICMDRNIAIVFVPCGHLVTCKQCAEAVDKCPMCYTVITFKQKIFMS

[11] = system: XIP peptide (Xip251-270) binding; assay: XIP fragment 251-270 binding compounds – biochemical, small-molecule microarray, fluorescence 635/667 nm, 0.1 µg/mL protein, primary screen (AID 1182); conditions: fluorescent protein binding, 635 nm, higher = more signal, called active from +8 up or from −8 down
[12] = system: XIP peptide (Xip251-270); assay: compounds binding XIP fragment 251-270 – biochemical, small-molecule microarray, fluorescence 635/667 nm, 0.5 µg/mL protein, primary screen (AID 1183); conditions: fluorescence 635 nm, higher = more signal
[13] = blood-stage malaria parasite viability loss – strain 3D7, DAPI fluorescence, 100 nL, primary screen (AID 1184);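 also: parasites grown inside human red blood cells in medium with human serum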; conditions: P. falciparum 3D7 growth, 3 d, higher = more signal
[14] = biological target: Homeobox protein Hox-A13 (Mus musculus) (UniProt Q62424); assay: disruptors of Hoxa13 oligonucleotide interaction – biochemical, fluorescence polarization, labeled oligonucleotide, primary screen (AID 1185); conditions: Hoxa13:DNA binding, 15 min, higher = more signal, called active from +8 up or from −8 down
Homeobox protein Hox-A13 (Mus musculus), sequence (Q62424 whole entry, looked up): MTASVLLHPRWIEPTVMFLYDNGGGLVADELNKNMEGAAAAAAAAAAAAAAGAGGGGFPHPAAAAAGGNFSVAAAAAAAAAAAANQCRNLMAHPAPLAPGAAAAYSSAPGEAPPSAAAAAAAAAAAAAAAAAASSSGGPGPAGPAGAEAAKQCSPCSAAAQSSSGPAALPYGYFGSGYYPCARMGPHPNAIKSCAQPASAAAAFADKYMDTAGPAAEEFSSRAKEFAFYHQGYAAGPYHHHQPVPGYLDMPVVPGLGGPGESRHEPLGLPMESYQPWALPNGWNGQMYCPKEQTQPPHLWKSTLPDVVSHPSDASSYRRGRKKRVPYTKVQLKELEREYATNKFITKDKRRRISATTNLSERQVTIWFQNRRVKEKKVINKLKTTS

[15] = blockers of DNA damage checkpoint Chk1 activation – imaging, HeLa, hydroxyurea, phospho-Chk1 antibody, percent positive cells, primary screen (AID 1186); conditions: hydroxyurea-induced phospho-Chk1 immunofluorescence imaging, higher = more signal
[16] = blockers of DNA damage checkpoint Chk1 activation – imaging, HeLa, hydroxyurea, phospho-Chk1 nuclear intensity, primary screen (AID 1187); conditions: hydroxyurea-induced phospho-Chk1 immunofluorescence imaging, higher = more signal

Compound	z-score [1]	z-score [2]	z-score [3]	composite z-score [4]	z-score [5]	z-score [6]	z-score [7]	z-score [8]	z-score [9]	composite z-score [10]	composite z-score [11]	composite z-score [12]	z-score [13]	z-score [14]	z-score [15]	z-score [16]
COc1cc2c(cc1OC)CN(C(=O)[C@H]1[C@@H]3C(=O)O[C@@H](c4ccccc4)[C@@H](c4ccccc4)N3[C@@H](c3ccc(O)cc3)[C@]13C(=O)Nc1ccccc13)CC2	-0.102	0.744 (inactive)	-0.426 (inactive)	0.806 (inactive)	1.67 (inactive)	1.07 (inactive)	0.188 (inactive)	-0.144 (inactive)	0.0788	0.188	0.602 (inactive)	0.755	-0.044	-2.37 (inactive)	-0.169 (inactive)	-0.238 (inactive)
COc1cc2c(cc1OC)CN(C(=O)[C@H]1[C@@H]3C(=O)O[C@@H](c4ccccc4)[C@@H](c4ccccc4)N3[C@@H](c3ccc(O)cc3)[C@]13C(=O)Nc1ccc(C#CCCO)cc13)CC2	-0.29	0.966 (inactive)	0.577 (inactive)	0.857 (inactive)	0.393 (inactive)	1.16 (inactive)	0.0945 (inactive)	-0.712 (inactive)	0.756	-0.249	0.22 (inactive)	0.798	-1.56	-3.49 (inactive)	0.113 (inactive)	0.393 (inactive)
CC1(C)[C@@H]2CC(C(O)C3C=CC4C(=O)N(Cc5ccccc5)C(=O)C4N3n3cnnc3)=C[C@H]1C2 (stereo not given in full)	0.883	1.22 (inactive)	-0.12 (inactive)	0.525 (inactive)	-0.445 (inactive)	1.29 (inactive)	-0.539 (inactive)	0.102 (inactive)	-0.192	0.136	0.902 (inactive)	-0.0686	-0.101	-3.19 (inactive)	0.338 (inactive)	-0.115 (inactive)
COC(=O)C(CC#Cc1ccc2c(c1)[C@]1(C(=O)N2)[C@H](c2ccc(OCCO)cc2)N2[C@H](c3ccccc3)[C@H](c3ccccc3)OC(=O)[C@H]2[C@@H]1C(=O)N1CCc2cc(OC)c(OC)cc2C1)C(=O)OC	0.399	2.53 (inactive)	0.164 (inactive)	-4.19 (inactive)	3.7 (inactive)	2.97 (inactive)	0.242 (inactive)	-0.182 (inactive)	-0.368	-0.227	0.0734 (inactive)	0.78	-2	-1.29 (inactive)	0.192 (inactive)	0.492 (inactive)
COC(=O)C(CC#Cc1ccc2c(c1)[C@]1(C(=O)N2)[C@H](C(=O)Nc2nc3ccccc3s2)[C@H]2C(=O)O[C@H](c3ccccc3)[C@H](c3ccccc3)N2[C@@H]1c1ccc(O)cc1)C(=O)OC	0.793	-0.0312 (inactive)	0.792 (inactive)	-0.72 (inactive)	1.23 (inactive)	0.698 (inactive)	-0.0857 (inactive)	-0.169 (inactive)	-2	0.208	0.297 (inactive)	0.794	-1.89	-0.424 (inactive)	-0.558 (inactive)	-1.09 (inactive)
C=C[C@H](OC)[C@@H](OC(=O)Nc1ccc(OC)cc1)c1ccc(O)c(F)c1	-0.709	-3.76 (inactive)	-1.78 (inactive)	-1.89 (inactive)	1.05 (inactive)	0.974 (inactive)	1.41 (inactive)	0.98 (inactive)	1.69	0.0623	-0.0346 (inactive)	-0.893	-0.343	-3.1 (inactive)	0.495 (inactive)	0.76 (inactive)
C=CCNC(=O)[C@H]1[C@@H]2C(=O)O[C@@H](c3ccccc3)[C@@H](c3ccccc3)N2[C@@H](c2ccccc2OCCO)[C@]12C(=O)Nc1ccc(C#CCCO)cc12	-0.349	1.22 (inactive)	-0.942 (inactive)	2.6 (inactive)	0.462 (inactive)	2.33 (inactive)	-0.393 (inactive)	-0.445 (inactive)	-0.969	1.02	0.749 (inactive)	0.369	-2.08	-3.91 (inactive)	-0.677 (inactive)	-1.24 (inactive)
O=C1c2ccccc2[C@](Cc2ccccc2I)(C(=O)NCC(F)(F)F)[C@H](c2ccc(CO)cc2)N1Cc1ccccc1Cl	1.08	-1.32 (inactive)	0.519 (inactive)	-0.246 (inactive)	0.723 (inactive)	-0.838 (inactive)	0.489 (inactive)	0.53 (inactive)	0.417	-0.0663	0.149 (inactive)	0.776	-0.562	-4.2 (inactive)	-0.151 (inactive)	-0.557 (inactive)
C=CC[C@]1(C(=O)NCCCOC)N=C(c2ccc(OCCCO)cc2)O[C@H]1c1ccccc1CN=[N+]=[N-]	0.127	-0.024 (inactive)	-0.266 (inactive)	-0.339 (inactive)	0.978 (inactive)	-0.755 (inactive)	-0.161 (inactive)	-0.347 (inactive)	-0.257	-0.0134	0.967 (inactive)	0.763	-2.52	-5.11 (inactive)	0.14 (inactive)	-0.0062 (inactive)
C=CCNC(=O)[C@@H]1[C@H]2C(=O)O[C@H](c3ccccc3)[C@H](c3ccccc3)N2[C@H](c2ccc(O)cc2)[C@@]12C(=O)Nc1ccc(C#CCNC(N)=O)cc12	-0.361	0.295 (inactive)	0.194 (inactive)	-0.433 (inactive)	0.0485 (inactive)	0.24 (inactive)	-0.0851 (inactive)	-0.124 (inactive)	0.221	-0.33	0.33 (inactive)	0.0915	-0.1	-3.36 (inactive)	-0.0873 (inactive)	-0.0078 (inactive)
